# Marburg entry inh – Marburg virus entry inhibition. Potency, µM (titrated, usually from 37.8 µM), without a hit: top-dose activity change, negative = inhibition, most hits filed as inhibitors. Marburg virus pseudotyped entry inhibition, cell reporter. 300,000 tested, 1.8% active; calls by dose curve; tested in HEK293 cells; also: potency is read from the fitted curve at half-maximal effect
# FMDV inh – foot and mouth disease virus antiviral activity. FMDV antiviral cell-based qHTS. Potency, µM (top dose mostly 57.9 µM), for the others: at the top dose activity change, negative = inhibition, hits mostly inhibitors. 410,000 tested, 1.2% active. AID 1159524; calls by dose curve; tested in HEK293T cells; also: read-out not given here; potency is read from the fitted curve at half-maximal effect; nearly all actives have a fitted effect of over 45% in size
# HCMV inh – human cytomegalovirus inhibition. 410,000 tested, 4.5% active. HFF cells, HCMV-luciferase reporter, 72 h; hits give low values. activity change, negative = inhibition, % at 57.5 µM; in the data active = activity change below about -60%; inconclusive = no clear call, values can overlap the other calls; inactive = above about -39%
#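 Human foreskin fibroblasts infected with luciferase-reporter HCMV at MOI 1 PFU/cell, compounds at two doses. Luciferase measured 72 h post infection; normalized to buffer-only basal and Salinomycin (10uM) controls.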
# LASV entry inh – inhibitors of Lassa virus binding or cell entry; Lassa virus pseudotype entry inhibition, cell reporter; Potency, µM (doses to about 37.9 µM), for the others: at the top dose activity change, negative = inhibition, usual class: inhibitors; 300,000 tested, 1.2% active; calls by dose curve; tested in HEK293 cells; also: potency is read from the fitted curve at half-maximal effect; nearly all actives have a fitted effect of over 50% in size
# HCV inh – HCV inhibition; Huh7.5.1 HCVcc-Cre infection, luciferase reporter, 44 h; Potency, µM (series often up to 41.8 µM), for inactives: top-dose activity change, negative = inhibition, usual class: inhibitors; 340,000 tested, 3.4% active; AID 651820; active = well fitted inhibition curve with a large enough effect; inconclusive = small, poorly fitted or top-dose-only effect, or another doubt; inactive = no such curve, though single readings can be large or run the other way; also: potency is read from the fitted curve at half-maximal effect
#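 Infectious HCVcc-Cre (~0.5 moi) was added to cells just after compound, with cells seeded 4 h earlier at 1,000 per well. Luciferase activity after 44 h culture reported infection; substrate was incubated 15 min at room temperature before reading.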
# Active calls of the source: *; ? = inconclusive; / = no result given; [ ] = remark or other dose. An excerpt weighted towards active compounds, which were near 7.9% of everything screened. % is scaled to controls: 0 for no effect and ±100 for the full control effect.
SMILES,Marburg entry inh,FMDV inh,HCMV inh,LASV entry inh,HCV inh
Cc1nn(C)cc1NC(=O)CCSc1nc(-c2ccco2)cc(C(F)(F)F)n1,?,0.0%,?,-14.4%,11.2µM*
O=C1CCCN1CC(O)CS(=O)(=O)c1ccccc1 (stereo not given),17.2%,13.3%,-5.8,3.1%,19.0%
COc1ccc(NC(=S)Nc2ccc(C)c(Cl)c2)cc1OC,/,7.2%,?,/,-24.3%
CC(=O)O[C@H]1CC[C@@]2(C)C(=CC[C@H]3[C@@H]4CC[C@H](C(C)=O)[C@@]4(C)CC[C@@H]32)C1,/,?,24.5,/,9.7%
O=C(NCc1cccc(Cl)c1)c1c2c(nc3ccccc13)C(=O)N(C1CCCCC1)C2,/,-25.1%,36.3,-10.9%[46.1 µM],/
Cc1cn([C@H]2C[C@H](O)[C@@H](CCC(=O)NCc3ccccc3)O2)c(=O)[nH]c1=O,/,-13.6%,-10.6,/,3.55µM*
Cc1nc2cnc(N3CCN(C)CC3)nc2n(C2CC2)c1=O,/,-24.3%,/,/,/
Cc1cc(C(=O)CCl)c(C)n1CCc1ccc(Cl)cc1,?,22.4µM*,-98.3*,?,10µM*
COc1cccc(C2c3cccn3-c3ccccc3N2C=NC(C)(C)C)c1 (stereo not given),/,/,22.5,/,/
COc1ccc(CNC(=O)COC(=O)CO/N=C(\C)c2ccc3c(c2)OCO3)cc1,-21.4%,-5.9%,-21.8,16.8%,16.2%
COc1ccccc1C(=O)COC(=O)CNS(=O)(=O)c1ccc(C)cc1,1.5%,-11.7%,?,24.7%,-27.9%
CCOC(=O)OC[C@H]1O[C@H](C#Cc2ccc(C)cc2C)C=C[C@H]1OC(=O)OCC,4.4%[14.2 µM],/,/,/,/
COc1ccccc1N(C(=O)c1snc(C(N)=O)c1N)C(C(=O)NCc1ccccc1)c1ccc(O)cc1 (stereo not given),-21.3%[46.1 µM],-9.1%,40.1,4.47µM*,-23.1%
COc1cc(C(=O)COC(=O)c2cc([N+](=O)[O-])ccc2N2CCOCC2)ccc1OC(F)F,-45.4%,?,-2.7,-24.6%,1.12µM*
O=C(CSc1nc2ccccc2n1CCc1ccccc1)N1CCOCC1,-5.1%,-2.8%,-67.9*,-2.1%,16.3%
C[C@H]1C=CCC(=O)N[C@@H](c2ccc3ccccc3c2)[C@@H](C)C=CCC(=O)N[C@@H]1c1ccc2ccccc2c1,20.2%[14.2 µM],/,/,/,/
Cn1ccnc1COc1ccc(/C=N/O)cc1,19.9%[46.1 µM],20.3%,61.0,27.1%[46.1 µM],19.8%
CSc1cccc(NC(=O)/C=C/c2ccc(Cl)cc2)c1,2.2%,-19.8%,-18.1,-1.1%,12.6µM*
COc1ccc(-n2nnnc2C(c2cc3ccccc3o2)N2CCC(n3c(=O)[nH]c4ccccc43)CC2)cc1 (stereo not given),/,?,-100.3*,/,/
O=C(Nc1nnc(C2=COCCO2)o1)c1ccc([N+](=O)[O-])cc1,-10.7%,9.8%,-97.8*,-19.6%,8.9%
CCCCn1c(SCC(=O)Nc2cc(C(F)(F)F)cc(C(F)(F)F)c2)nnc1C(CC)N(C)C (stereo not given),?,?,-88.4*,?,?
Cc1ccc(-c2nc3cc(Cl)ccc3o2)cc1NC(=O)COc1ccc(F)cc1,-1.0%[46.1 µM],8.3%,39.8,2.6%[46.1 µM],/
C=CCOC(=O)C(C(C)=O)[C@@H](NC(=O)OC)c1ccc(F)cc1 (stereo not given in full),19.6%[14.2 µM],/,/,/,/
O=C(NNc1c(F)c(F)cc(F)c1F)c1ccco1,/,-15.1%,-15.6,/,-3.7%
COc1ccc(OC)c(-c2nnc3n(Cc4ccc(C)cc4)c(=O)c4ccccc4n23)c1,-8.8%[46.1 µM],?,-30.7,0.9%[46.1 µM],/
SMILES,Marburg entry inh,FMDV inh,HCMV inh,LASV entry inh,HCV inh
Cc1cc(N)n2ncc(-c3ccccc3)c2n1,?,45.9%,101.9,-18.6%,?
Cc1ccc2cc(C#N)c(NCCNC(=O)C3CC3)nc2c1C,?,?,-87.5*,-2.3%,10µM*
COc1ccccc1C1=NOC(COc2ccc3c(C)cc(=O)oc3c2)C1 (stereo not given),?,-9.7%,-94.6*,?,?
COc1ccccc1CNC(=O)c1ccc(CN2CC(=O)N3CCCCC3C2=O)cc1 (stereo not given),/,-6.2%,-23.1,6.0%[46.1 µM],/
O=[N+]([O-])c1ccc(-c2nc(Nc3cccc(O)c3)c3ccccc3n2)cc1,/,?,-9.6,/,6.31µM*
CC1(c2ccccc2)CC(C)(C)N(C(=O)c2cccc(Cl)c2)c2ccccc21 (stereo not given),/,3.3%,-71.8*,-18.6%[46.1 µM],/
NS(=O)(=O)c1ccc(NC(=O)COC(=O)c2cnccn2)cc1,-0.9%[46.1 µM],0.7%,-12.3,-1.7%[46.1 µM],6.6%
C/C(=N\NC(=O)c1cc(-c2cccs2)nc2ccccc12)c1ccccn1,4.61µM*,?,-100.6*,6.51µM*,0.562µM*
O=C(OCCCN=C1NS(=O)(=O)c2ccccc21)c1ccc([N+](=O)[O-])cc1,?,-18.3%,3.8,12.9%,-9.9%
COc1ccc(C(CNC(=O)c2oc3ccc(Br)cc3c2C)N2CCCCC2)cc1 (stereo not given),-7.6%,-26.9%,-32.9,-5.4%,12.6µM*
OC[C@H]1O[C@H](c2ccccc2)C=C[C@H]1O,-7.8%[14.2 µM],/,/,/,/
C=C1[C@@H](O)[C@@H]2O[C@]3(CC[C@H](/C=C/[C@@H](C)[C@@H]4CC(C)=CC5(O[C@H](C[C@@](C)(O)C(=O)OC)CC[C@H]5O)O4)O3)CC[C@H]2O[C@@H]1[C@@H](O)C[C@H](C)[C@H]1OC2(CCCCO2)CC[C@H]1C (stereo not given in full),/,10.1%,/,/,0.562µM*
COc1ccc(-c2[nH]c(-c3cccc(OC)c3)nc2SCC(=O)Nc2ccc3c(c2)OCO3)cc1,-13.6%[46.1 µM],4.7%,?,7.94µM*,/
CC(NC(=S)Nc1ccc(OC(F)F)c(Cl)c1)C(C)(C)C (stereo not given),?,-2.7%,?,?,11.2µM*
CCn1c(/C=C/c2ccc(F)cc2)nc2ccccc2c1=O,/,-19.4%,-36.4,/,-4.2%
Cc1nc(NC(=O)/C=C/c2ccc(Cl)cc2Cl)sc1C(=O)N(C)C,?,-4.0%,-61.1*,14.5%,8.3%
O=C(Nc1ccccn1)c1ccc(S(=O)(=O)c2ccc(Cl)cc2)cc1,-3.8%[46.1 µM],0.0%,-63.6*,?,?
CC(C)(C)NC(=O)c1nn2c(C(F)(F)F)cc(-c3ccccc3)nc2c1Br,/,-11.0%,-16.9,/,-15.4%
CCN(CC(=O)Nc1cccc(OC)c1)c1ncnc2sc(C)c(C)c12,?,20µM*,-73.8*,-25.7%,?
Nc1cc(Nc2ccccc2)c2nonc2c1[N+](=O)[O-],/,-6.1%,51.3,/,4.2%
